Potency, activity, negative = inhibition and outcome data for 6 molecules are collected here from PubChem BioAssay (NCATS).

Unmarked numbers belong to inactive results. Inconclusive results are not listed. The source made the active and inactive calls. Calls come from the whole dose curve; as a rule, active = well fitted curve in the direction sought with a large enough effect; inconclusive = small, poorly fitted or top-dose-only effect, or another doubt; inactive = no such curve, though single readings can be large; an effect the other way counts as inactive or inconclusive. Numbered stars: 1 amine (or outer) side, 2 acyl side, 3 side chain; on linkers, the order of the positions; unused ones are H or OH. Bridge positions count the residues as written; N and C are the ends. Square brackets hold non-standard residues; d marks the D form. Peptide text beside a SMILES is read from it. * marks the point of attachment. ξ: configuration not given here. ΔAla(Z-3-ureido) = NC(=O)N/C=C(\N)C(=O)O; X1 = NC1=NCCC(C(N[*:1])C(=O)[*:2])N1; ξβ3hOrn = NCCCC(N)CC(=O)*; Orn = NCCC[CH](N)C(=O)O; Dap = NC[CH](N)C(=O)O

Test [1] deals with Ubiquitin carboxyl-terminal hydrolase 1 (Homo sapiens) (UniProt O94782). The test can be described thus: Inhibitors of USP1/UAF1: Pilot qHTS (AID 504865). Note: nearly all actives have a fitted effect of over 35% in size. Note: potency is the fitted concentration of half-maximal effect. Put shortly: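 1nM USP1/UAF1 + cpd, 15 min RT; start w/ Ub-Rho 150nM final; kinetic FL 480/540 nm, 6 reads q60 s. Buffer 50mM HEPES pH 7.8, 0.5mM EDTA, 1mM TCEP, 0.01% Tween-20, 0.1 mg/ml BSA.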
Chain of Ubiquitin carboxyl-terminal hydrolase 1 (Homo sapiens) (O94782 whole entry, looked up): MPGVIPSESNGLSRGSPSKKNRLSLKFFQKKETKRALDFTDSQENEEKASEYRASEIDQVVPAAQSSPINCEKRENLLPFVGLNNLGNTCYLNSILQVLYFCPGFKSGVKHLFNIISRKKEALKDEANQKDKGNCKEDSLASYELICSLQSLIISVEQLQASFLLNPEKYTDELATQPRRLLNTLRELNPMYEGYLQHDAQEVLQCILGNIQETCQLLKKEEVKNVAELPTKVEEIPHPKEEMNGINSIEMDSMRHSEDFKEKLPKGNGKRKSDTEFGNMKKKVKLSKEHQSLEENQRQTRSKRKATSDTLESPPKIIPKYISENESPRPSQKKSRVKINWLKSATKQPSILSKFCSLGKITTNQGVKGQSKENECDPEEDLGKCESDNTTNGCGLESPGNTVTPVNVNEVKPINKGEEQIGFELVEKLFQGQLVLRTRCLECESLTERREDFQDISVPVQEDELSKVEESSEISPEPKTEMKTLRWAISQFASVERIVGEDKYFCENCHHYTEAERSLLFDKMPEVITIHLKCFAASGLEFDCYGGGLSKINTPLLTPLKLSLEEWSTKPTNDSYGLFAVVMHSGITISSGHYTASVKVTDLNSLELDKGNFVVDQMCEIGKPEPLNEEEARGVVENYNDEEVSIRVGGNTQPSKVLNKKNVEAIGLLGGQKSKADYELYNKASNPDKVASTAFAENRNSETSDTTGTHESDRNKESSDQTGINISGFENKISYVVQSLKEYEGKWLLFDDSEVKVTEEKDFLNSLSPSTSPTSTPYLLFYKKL
Test [2] can be described thus: qHTS profiling for inhibitors of Plasmodium falciparum proliferation (AID 504749).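 For activity, negative = inhibition: 0% = DMSO vehicle and full inhibition = artemisinin control.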 For all read-outs here: nearly all actives have a fitted effect of over 60% in size. Note: potency is the fitted concentration of half-maximal effect. The conditions noted are these: P. falciparum in erythrocytes, SYBR Green DNA, 72 h; for activity, negative = inhibition: at 28.7 µM (top of the series). Put shortly: (§1)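 In a 72 h erythrocytic culture (37 C, humidified, 5% CO2) at 2.5% hematocrit and 0.3% starting parasitemia, compounds were tested; SYBR Green I in detergent lysis buffer stained parasite DNA overnight.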
(In general: In qHTS, concentration-response curves come from the screen itself.)

The next test deals with AA1029. Described as above. Particulars: P. falciparum in erythrocytes, SYBR Green DNA, 72 h; series mostly up to 28.7 µM. In a few lines: as §1
The next test relates to ATS189. The description is as above. Particulars: P. falciparum in erythrocytes, SYBR Green DNA, 72 h; series mostly up to 28.7 µM. In a few lines: as §1
In another test the test system is CP185. The test is described as above. Particulars: P. falciparum in erythrocytes, SYBR Green DNA, 72 h; series mostly up to 28.7 µM. In a few lines: as §1
A further test deals with CP201. The description is as above. The conditions noted are these: P. falciparum in erythrocytes, SYBR Green DNA, 72 h; series mostly up to 28.7 µM. In a few lines:
as §1

The next test concerns CP238. The description is as above. The conditions noted are these: P. falciparum in erythrocytes, SYBR Green DNA, 72 h; series mostly up to 28.7 µM. Put shortly: as §1
For another test, the system named is CP252. The test is described as above. Particulars: P. falciparum in erythrocytes, SYBR Green DNA, 72 h; series mostly up to 28.7 µM. Put shortly:
as §1

The next test has as its system CP265. The description is as above. Particulars: P. falciparum in erythrocytes, SYBR Green DNA, 72 h; series mostly up to 28.7 µM. In a few lines: as §1
For another test, the system named is CP286. Described as above. Particulars: P. falciparum in erythrocytes, SYBR Green DNA, 72 h; series mostly up to 28.7 µM. In a few lines:
as §1

Another test deals with CP305. The test is described as above. The conditions noted are these: P. falciparum in erythrocytes, SYBR Green DNA, 72 h; series mostly up to 28.7 µM. Put shortly:
as §1

Another test concerns CP315. The description is as above. The conditions noted are these: P. falciparum in erythrocytes, SYBR Green DNA, 72 h; series mostly up to 28.7 µM. In a few lines:
as §1

The test system of the next test is CP325. The test is described as above. The conditions noted are these: P. falciparum in erythrocytes, SYBR Green DNA, 72 h; series mostly up to 28.7 µM. Put shortly:
as §1

A further test deals with FAB9. Described as above. The conditions noted are these: P. falciparum in erythrocytes, SYBR Green DNA, 72 h; series mostly up to 28.7 µM. In a few lines: as §1
The next test relates to JCK. Described as above. Particulars: P. falciparum in erythrocytes, SYBR Green DNA, 72 h; series mostly up to 28.7 µM. Put shortly: as §1
Test [3] addresses Cytochrome P450 3A4 (Homo sapiens) (UniProt P08684). In words: qHTS Assay for Inhibitors and Substrates of Cytochrome P450 3A4 (AID 884). Note: nearly all actives have a fitted effect of over 50% in size. Note: potency is the fitted concentration of half-maximal effect. Put shortly:
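Luminescent readout of luciferin produced by CYP3A4 (20 nM) dealkylation of Luciferin-PPXE, 25 uM (its KM). NADPH-driven reaction ran 60 min at RT after 10 min compound preincubation; data scaled to 57 uM ketoconazole as 100% inhibition.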

A short description of test [4]: Confirmation and Secondary Assay for Modulators of Hemoglobin Beta Chain Splicing at IVS2 654 locus (AID 910).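 Note: HeLa cells stably carrying EGFP split by mutant beta-globin IVS2-654 intron; per-well total GFP intensity by laser scanning cytometry after 2-day treatment; % of control where 0% means no effect.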 Put shortly: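 Readout: per-well total peak green fluorescence (488 nm ex, 500–520 nm em) from objects 5–250 µm, reflecting correct splicing of an EGFP-654 reporter. Compounds were applied for 2 days at 37 °C to overnight-plated HeLa EGFP-654 cells; controls were DMSO and 500 nM IVS2-654 PNA.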

A short description of test [5]: Confirmation and Secondary Assay for Modulators of Hemoglobin Beta Chain Splicing at IVS2 705 locus (AID 930).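 Note: HeLa cells stably expressing the EGFP-705 splicing reporter; GFP fluorescence per well restored by corrected splicing of the IVS2-705 intron in EGFP; % of control where 0% means no effect.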 In a few lines:
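Assay measures total GFP intensity per well in HeLa EGFP-705 cells after 2 days with compound; mis-splicing normally truncates EGFP, so fluorescence indicates corrected splicing.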

Test [6] concerns the target Cytochrome P450 3A4 (Homo sapiens) (UniProt P08684). In words: qHTS Assay for Activators of Cytochrome P450 3A4 (AID 885). Note: nearly all actives have a fitted effect of over 65% in size. In a few lines: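 Human CYP3A4 dealkylates Luciferin-PPXE to luciferin, which luciferase detection converts to light. Substrate was at its KM (25uM), buffer 200mM KPO4, reaction 60 min at RT.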
For test [7], the target named is DNA dC->dU-editing enzyme APOBEC-3G (Homo sapiens) (UniProt Q9HC16). In words: qHTS for inhibitors of Vif-A3G interactions: Validation (AID 588379). Note: 0% is about no effect. Put shortly: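 Yellow fluorescence (Ex 488, Em 500-530) of Vif-coexpressing HeLa A3G-eYFP cells, scanned by Acumen cytometer, reports blocked A3G degradation. Cells plated at 700/well overnight at 37 deg C before compound addition, then a further overnight compound incubation at 37 deg C.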
Chain of DNA dC->dU-editing enzyme APOBEC-3G (Homo sapiens) (Q9HC16 whole entry, looked up): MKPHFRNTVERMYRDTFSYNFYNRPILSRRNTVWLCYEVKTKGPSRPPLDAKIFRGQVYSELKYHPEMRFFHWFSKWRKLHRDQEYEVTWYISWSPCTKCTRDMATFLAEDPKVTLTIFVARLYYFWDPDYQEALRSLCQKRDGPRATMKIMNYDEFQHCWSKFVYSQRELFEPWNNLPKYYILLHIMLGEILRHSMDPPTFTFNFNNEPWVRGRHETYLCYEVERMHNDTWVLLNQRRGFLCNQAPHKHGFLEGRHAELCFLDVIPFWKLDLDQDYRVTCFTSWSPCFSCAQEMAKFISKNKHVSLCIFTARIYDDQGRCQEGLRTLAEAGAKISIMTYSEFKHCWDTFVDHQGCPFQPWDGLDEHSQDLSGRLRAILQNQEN

Chain of Cytochrome P450 3A4 (Homo sapiens) (P08684 whole entry, looked up): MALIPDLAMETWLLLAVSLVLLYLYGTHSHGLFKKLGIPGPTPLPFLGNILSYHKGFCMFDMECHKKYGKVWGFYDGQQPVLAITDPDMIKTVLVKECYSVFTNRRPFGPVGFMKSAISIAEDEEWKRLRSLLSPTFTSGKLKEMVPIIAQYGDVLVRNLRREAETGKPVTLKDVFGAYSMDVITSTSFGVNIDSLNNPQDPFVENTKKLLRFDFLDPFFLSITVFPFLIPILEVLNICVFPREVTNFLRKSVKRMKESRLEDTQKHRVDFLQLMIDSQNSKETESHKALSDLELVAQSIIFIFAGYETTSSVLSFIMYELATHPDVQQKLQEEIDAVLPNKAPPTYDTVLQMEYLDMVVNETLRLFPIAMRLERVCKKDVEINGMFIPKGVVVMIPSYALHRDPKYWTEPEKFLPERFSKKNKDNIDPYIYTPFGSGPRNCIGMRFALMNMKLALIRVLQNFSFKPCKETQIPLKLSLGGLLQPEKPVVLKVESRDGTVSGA

In the case of `NCCCC(N)CC(=O)NCC1NC(=O)C(CO)NC(=O)C(N)CNC(=O)C(C2CCN=C(N)N2)NC(=O)/C(=C/NC(N)=O)NC1=O` (stereo not drawn) (H-[Dap]S[Dap](ξβ3hOrn)[ΔAla(Z-3-ureido)][X1]; lactam 1-C; configuration not given here), the Potency entry (in test [1]; with AA1029; in the test on ATS189; with CP185; in the test on CP201; with CP238) was “inactive” each time. Further, the Potency entry in the test on CP252, in the test with CP265, in the test on CP286, in the test on CP305, in the test on CP315 and in the test with CP325 was “inactive” in each case. Besides, the Potency result with FAB9 and with JCK was “inactive” in each case. Besides, the activity, negative = inhibition in test [2] (parasite line A) was 10.1%; in test [2] (parasite line B), 0.112%.
In the case of `NC(=O)CCC1NC(=O)C(Cc2ccccc2)NC(=O)C(Cc2ccc(O)cc2)NC(=O)CCSSCC(C(=O)N2CCCC2C(=O)NC(CCCN=C(N)N)C(=O)NCC(N)=O)NC(=O)C(CC(N)=O)NC1=O` (centres undefined), the Potency result (in test [1]; in the test with AA1029; in the test on ATS189; with CP185; in the test with CP201; in the test on CP238) was “inactive” in each case. The Potency entry in the test on CP252, in the test on CP265, in the test with CP286, with CP305, in the test on CP315 and in the test on CP325 was “inactive” throughout. Further, the Potency result in the test with FAB9 and in the test on JCK was “inactive” throughout. Moreover, the activity, negative = inhibition in test [2] (parasite line A) was 9.46%; in test [2] (parasite line B) it was 7.06%.
As to `CC(C)CC1NC(=O)C(CCCN)NC(=O)C(C(C)C)NC(=O)C2CCCN2C(=O)C(Cc2ccccc2)NC(=O)C(CC(C)C)NC(=O)C(CCCN)NC(=O)C(C(C)C)NC(=O)C2CCCN2C(=O)C(Cc2ccccc2)NC1=O` (centres undefined) (cyclo(FPV[Orn]LFPV[Orn]L); configuration not given here), the Potency result in test [3] and in test [1] was “inactive” each time. The call in test [4] and in test [5] was inactive. For the same molecule, the Potency is 1.3 nM (active) in [2] (parasite line A); 1.3 nM (active) in [2] (parasite line B); 0.9 nM (active) with AA1029; 2.2 nM (active) in the test on ATS189; 2.8 nM (active) in the test on CP185; 3.4 nM (active) with CP201. The Potency in the test on CP238 is 1.6 nM (active); in the test with CP252, 1.3 nM (active); in the test on CP265, 1.1 nM (active); in the test on CP286, 0.8 nM (active); in the test on CP305, 1.9 nM (active); in the test on CP315, 1.7 nM (active). Further, the figures for the Potency in the test on CP325, in the test on FAB9 and with JCK were 1.1 nM (active), 10 nM (active) and 56.2 nM (active), respectively.
`COc1cc2c(C)c3c4c(cc(OC)c(OC)c4c2cc1OC)CCN3C`: the values for the Potency in test [3] and in test [1] were 15800 nM (active) and 25100 nM (active), respectively. For the same molecule, the Potency entry in [6] and in test [7] was “inactive” throughout.
As to `CC(C)CC(NC(=O)C(COC(C)(C)C)NC(=O)C(Cc1ccc(O)cc1)NC(=O)C(CO)NC(=O)C(Cc1c[nH]c2ccccc12)NC(=O)C(Cc1cnc[nH]1)NC(=O)C1CCC(=O)N1)C(=O)NC(CCCN=C(N)N)C(=O)N1CCCC1C(=O)NNC(N)=O` (centres undefined), the Potency entry (in test [1]; with AA1029; with ATS189; in the test on CP185; in the test on CP201; in the test with CP238) was “inactive” in each case. The Potency result in the test with CP252, with CP265, in the test with CP286, with CP305, in the test on CP315 and in the test with CP325 was “inactive” in each case. In addition, the Potency entry in the test on FAB9 and in the test with JCK was “inactive” each time. For the same molecule, the results for the activity, negative = inhibition in [2] (parasite line A) and in [2] (parasite line B) were 11.9% and 5.86%, respectively.
Regarding `CC1CCC2[C@](C)(CO)C(O)CC[C@]2(C)C12CCC(CO)(CCO)O2` (some centres undefined), the Potency entry in test [3], in [1] and in [7] was “inactive” each time.
